Pf growth 48h – P. falciparum growth inhibition at 48 hours (one generation); P. falciparum luciferase growth in erythrocytes, 48 h; Potency, µM (top dose mostly 28.7 µM), without a hit: at the top dose activity change, negative = inhibition, usual class: inhibitors; hit rate 5.9% among 310,000; also: potency is read from the fitted curve at half-maximal effect; % is scaled to controls: 0 for no effect and ±100 for the full control effect
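First compound was added to culture medium, then infected red cells at 0.1% parasitemia and 2% hematocrit (final). After incubation at 37 C under 5% CO2, luciferase detection reagent was dispensed and light output recorded.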
Shiga toxin inh – blocks Shiga toxin action in Vero cells; Vero cells, Shiga toxin protein synthesis inhibition reporter; inhibition, % at 38.7 µM; hit rate 9.2% among 290,000; AID 2315; in the data active = inhibition mostly above about 28%, no sharp cut-off; inactive = mostly below about 43%; also: 0% is about no effect
SARS PLP yeast – inhibitors of SARS-CoV papain-like protease in yeast; S. cerevisiae expressing SARS-CoV PLpro, growth rescue; Potency, µM (top dose mostly 32.9 µM), for inactives: top-dose activity, positive = growth rescue, hits mostly activators; hit rate 0.19% among 330,000; calls by dose curve; also: potency is read from the fitted curve at half-maximal effect; 0% is about no effect; nearly all actives have a fitted effect of over 55% in size
AMA1 RON2 block – AMA1-RON2 (P. falciparum) interaction inhibition; hit rate 0.2% among 360,000; Potency, µM (doses to about 58.2 µM), for the others: top-dose activity change, negative = inhibition, usual class: inhibitors; AlphaScreen AMA1-biotinylated RON2 peptide binding;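 also: potency is read from the fitted curve at half-maximal effect; 0% = vehicle wells and -100% = peptide control; nearly all actives have a fitted effect of over 45% in size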
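AMA1 (3D7) with his tag at 25 nM final met compounds first, then biotinylated RON2 peptide at 25 nM; detection used donor plus acceptor beads, 10 µg/mL apiece, read by AlphaScreen after 30 min at room temperature.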
Pf growth 96h – P. falciparum growth inhibition at 96 hours | hit rate 6.9% among 320,000 | Potency, µM (highest dose often 28.7 µM), inactives show at the top dose activity change, negative = inhibition, hits mostly inhibitors | AID 504834 | P. falciparum luciferase reporter growth, 96 h; also: potency is read from the fitted curve at half-maximal effect; % is scaled to controls: 0 for no effect and ±100 for the full control effect
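Parasite growth measured via integrated firefly luciferase reporter in P. falciparum. Infected erythrocytes at 2% hematocrit, 0.05% parasitemia final were treated 96 hours at 37 C under 5% CO2, and luminescence was read.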
CHX counter – counter-screen hit for Shiga toxin inhibitors, cycloheximide. hit rate 12% among 300,000. AID 2314. max response, %. cell reporter, cycloheximide protein synthesis inhibition counterscreen; in the data active = max response mostly above about 13%, no sharp cut-off; inactive = mostly below about 14%; also: read at 38.3 µM for the half of the compounds with a filed dose; 0% is about no effect
Numbers without * were called inactive; [ ] = remark or other dose. Rows were chosen to be rich in hits. Some 19% of all compounds tested hit in one or more screens of this group. Unless noted, calls follow the shape of the dose curve; as a rule, active = well fitted curve in the direction sought with a large enough effect; inconclusive = small, poorly fitted or top-dose-only effect, or another doubt; inactive = no such curve, though single readings can be large; an effect the other way counts as inactive or inconclusive.

Results for CC(=O)Nc1ccc2nc(NC(=O)CCc3ccccc3)sc2c1 ?
Pf growth 48h: inconclusive; Shiga toxin inh: 56.4*; SARS PLP yeast: -3.7%; AMA1 RON2 block: -2.1%; Pf growth 96h: inconclusive; CHX counter: 26.7*

Results for COc1ccc(Cl)cc1NS(=O)(=O)c1cccc(C(=O)NCCCN2CCOCC2)c1 ?
AMA1 RON2 block: 0.3%

Results for Cc1cccn2c(CN3CCNC(=O)CC3)c(C(=O)N(C)CCc3ccccc3)nc12 ?
Pf growth 48h: 9.9%; Shiga toxin inh: -6.8; SARS PLP yeast: -0.9%; AMA1 RON2 block: -5.7%; Pf growth 96h: 1.85µM*; CHX counter: -2.9

What do the screens show for `Cn1cnnc1SCC(=O)Nc1ccc(OC(F)F)cc1`?
Pf growth 48h: 13.1µM*; Shiga toxin inh: 11.2; SARS PLP yeast: 2.8%; AMA1 RON2 block: -2.0%; Pf growth 96h: -3.9%; CHX counter: 2.0

How did O=C(/C=C/c1ccc(Cl)cc1Cl)NCCSCc1ccccc1 do in these assays?
Pf growth 48h: 0.9%; Shiga toxin inh: 11.6; SARS PLP yeast: inconclusive; AMA1 RON2 block: 10.7%; Pf growth 96h: -11.7%; CHX counter: 7.6

What do the screens show for `CC(Nc1ccc2c(c1)OCCO2)C(=O)N1c2ccccc2CC1C` (stereo not given)?
Pf growth 48h: 39.6%; Shiga toxin inh: 37.2; SARS PLP yeast: 2.5%; AMA1 RON2 block: -14.6%; Pf growth 96h: -18.1%; CHX counter: 23.6

What do the screens show for `COc1cc(/C=C(\C#N)c2nc3ccccc3o2)ccc1O`?
Pf growth 48h: 3.1%; Shiga toxin inh: 41.7; SARS PLP yeast: -2.5%; AMA1 RON2 block: -2.5%; Pf growth 96h: 5.5%; CHX counter: 24.2*

Results for CCc1cccc(CC)c1-n1c(SCn2nnc3ccccc3c2=O)nnc1-c1cccnc1 ?
Shiga toxin inh: -13.4; SARS PLP yeast: -27.0%; AMA1 RON2 block: -5.9%; Pf growth 96h: 4.15µM*; CHX counter: -1.6

Results for Cc1nn2cc(-c3ncc(C(F)(F)F)cc3Cl)cnc2c1Br ?
Pf growth 48h: inactive; Shiga toxin inh: 57.4*; SARS PLP yeast: 1.4%; AMA1 RON2 block: 18.1%; Pf growth 96h: inactive; CHX counter: 20.1

Results for Cc1ccc(CNC(=O)C(CCC(N)=O)NC(=O)OCc2ccccc2)cc1 (stereo not given) ?
Pf growth 48h: 5.3%; Shiga toxin inh: -10.5; SARS PLP yeast: 0.9%; AMA1 RON2 block: 6.5%; Pf growth 96h: 10.7%; CHX counter: 4.1

What do the screens show for `CN1CCN(C(=O)c2ccc(CSc3ccc(Cl)cc3)cc2)CC1`?
Pf growth 48h: 8.9%; Shiga toxin inh: -6.2; SARS PLP yeast: 5.2%; AMA1 RON2 block: 0.8%; Pf growth 96h: 4.1%; CHX counter: -3.6

Results for COC(=O)c1ccccc1NC(=O)Cn1nnc(-c2ccc3c(c2)OCO3)n1 ?
Pf growth 48h: -20.4%; Shiga toxin inh: -12.4; SARS PLP yeast: 2.3%; AMA1 RON2 block: -11.7%; Pf growth 96h: 0.0%; CHX counter: -1.7

How did COC(=O)c1oc2ccc(OC)cc2c1N do in these assays?
Pf growth 48h: 110.0%; Shiga toxin inh: 63.4*; SARS PLP yeast: -5.0%; AMA1 RON2 block: -0.3%; Pf growth 96h: 44.3%; CHX counter: 28.3*

How did CCN(C(=O)c1nn(-c2ccc(OC)cc2)c(=O)c2c1c1ccccc1n2C)c1ccc(OC)cc1 do in these assays?
Pf growth 48h: -10.5%; Shiga toxin inh: -1.9; SARS PLP yeast: -2.9%; AMA1 RON2 block: 18.4%; Pf growth 96h: -1.2%; CHX counter: -2.4

What do the screens show for `O=C(CSc1ncn[nH]1)Nc1ccccc1C(=O)O`?
Pf growth 48h: 9.5%; Shiga toxin inh: -13.7; SARS PLP yeast: 5.2%; AMA1 RON2 block: 1.8%; Pf growth 96h: 2.94µM*; CHX counter: -3.2

What do the screens show for `COc1cc(/C=N/NC(=O)COc2ccc(C)cc2)ccc1OC(=O)c1cccs1`?
Pf growth 48h: 8.8%; Shiga toxin inh: 12.6; SARS PLP yeast: -6.5%; AMA1 RON2 block: -3.9%; Pf growth 96h: 13.1%; CHX counter: 16.3*

What do the screens show for `COc1cccc(NC(=O)CN(C)C(=O)c2ccc(COc3ccccc3)o2)c1`?
Pf growth 48h: 14.7µM*; SARS PLP yeast: -5.9%; AMA1 RON2 block: -5.1%; Pf growth 96h: 14.7µM*

Results for Cc1cccc(OCC(=O)Nc2ccc(N3CCCC3)cc2)c1C ?
Pf growth 48h: 10.4µM*; Shiga toxin inh: 19.5; SARS PLP yeast: 0.2%; AMA1 RON2 block: -13.9%; Pf growth 96h: 27.9%; CHX counter: -4.2

What do the screens show for `O=C(/C=C/Sc1ccccc1)c1ccccc1`?
Shiga toxin inh: 182.3*; SARS PLP yeast: -25.3%; AMA1 RON2 block: 47.5%; Pf growth 96h: inconclusive; CHX counter: 139.9*

Results for CCCCCCOc1ccc(C(=O)O)cc1 ?
Pf growth 48h: 14.2%; Shiga toxin inh: 42.2*; SARS PLP yeast: -1.2%; AMA1 RON2 block: -5.3%; Pf growth 96h: 3.6%; CHX counter: 16.3*

Results for Cc1cc(C)c2cc(C(=O)Nc3ccc4c(c3)OCO4)[nH]c2c1 ?
Pf growth 48h: 9.7%; Shiga toxin inh: -13.8; SARS PLP yeast: 1.5%; AMA1 RON2 block: -4.8%; Pf growth 96h: 9.5%; CHX counter: -3.6

How did CCOc1nc(-c2ccc(C)cc2)ccc1-c1noc(-c2cccnc2)n1 do in these assays?
Pf growth 48h: 8.3%; Shiga toxin inh: -4.2; SARS PLP yeast: 4.8%; Pf growth 96h: 6.6%; CHX counter: -2.0

How did CN1CCN(Cn2cc(/C=C/C(=O)c3ccccc3)c3ccccc32)CC1 do in these assays?
Pf growth 48h: 178.6%; Shiga toxin inh: 61.1*; SARS PLP yeast: -29.3%; AMA1 RON2 block: -1.6%; CHX counter: 33.5*

Results for c1cncc(CSc2ccc(-c3cccs3)nn2)c1 ?
Pf growth 48h: 206.3%; Shiga toxin inh: 44.2*; SARS PLP yeast: -12.6%; AMA1 RON2 block: 4.7%; Pf growth 96h: inconclusive; CHX counter: 26.1*

Results for CCC(C)NC(=O)CSc1nc2cc(S(=O)(=O)N3CCOCC3)ccc2n1CC (stereo not given) ?
Pf growth 48h: 4.5%; SARS PLP yeast: -2.3%; AMA1 RON2 block: 6.2%; Pf growth 96h: -13.6%

How did Cc1ccc(C(=O)NC(=S)Nc2cccc(-c3nc4ccccc4s3)c2)cc1 do in these assays?
Pf growth 48h: 101.9%; Shiga toxin inh: 60.1*; SARS PLP yeast: 13.6%; AMA1 RON2 block: 2.2%; Pf growth 96h: -10.0%; CHX counter: 26.5*

How did Cc1ccc2cccc(NC(=S)NC(=O)c3ccn(C)n3)c2n1 do in these assays?
Pf growth 48h: inconclusive; Shiga toxin inh: -7.5; SARS PLP yeast: 50.5%; AMA1 RON2 block: 29.4%; Pf growth 96h: -29.4%; CHX counter: -0.9

What do the screens show for `COc1cccc(-n2c(=O)n(Cc3ccccc3)c(=O)c3[nH]cnc32)c1C`?
Pf growth 48h: -5.5%; Shiga toxin inh: 15.5; SARS PLP yeast: -2.8%; AMA1 RON2 block: -18.5%; Pf growth 96h: -2.4%; CHX counter: 8.4

Assay outcomes: PubChem BioAssay, National Center for Advancing Translational Sciences (NCATS)
